HCV inh – qHTS Assay for Inhibitors of Hepatitis C Virus (HCV); Huh7.5.1 HCVcc-Cre infection, luciferase reporter, 44 h; Potency, µM (series often up to 41.8 µM), for the others: at the highest dose activity change, negative = inhibition, hits mostly inhibitors; actives 3.4% (n = 340,000); AID 651820, 2012; further: potency means the concentration at half of the fitted maximal effect; on the % scale 0 is the no-effect control and ±100 the full control effect
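Cells seeded at 1,000/well and cultured 4 h, then compounds added followed by HCVcc-Cre virus (~0.5 moi). After 44 h further culture, luciferase substrate was added, plates held 15 min at room temperature, and luminescence read for 15 sec.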
CHX counter – Cycloheximide Counterscreen for Small Molecule Inhibitors of Shiga Toxin; cell reporter, cycloheximide protein synthesis inhibition counterscreen; max response, %; actives 12% (n = 300,000); AID 2314, 2010; in the data active means max response mostly above about 13%, no sharp cut-off; inactive means mostly below about 14%; further: read at 38.3 µM for the half of the compounds with a filed dose; 0% is about no effect
Shiga toxin inh – A qHTS for Small Molecule Inhibitors of Shiga Toxin; Vero cells, Shiga toxin protein synthesis inhibition reporter; inhibition, % at 38.7 µM; actives 9.2% (n = 290,000); AID 2315, 2010; in the data active means inhibition mostly above about 28%, no sharp cut-off; inactive means mostly below about 43%; further: 0% is about no effect
AMA1 RON2 block – qHTS for Inhibitors of AMA1-RON; Towards Development of Antimalarial Drug Lead: Primary Screen. AlphaScreen AMA1-biotinylated RON2 peptide binding. Potency, µM (highest dose often 58.2 µM), for inactives: at the top dose activity change, negative = inhibition, hits mostly inhibitors. actives 0.2% (n = 360,000);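 further: potency means the concentration at half of the fitted maximal effect; 0% = vehicle wells and -100% = peptide control; nearly all actives have a fitted effect of over 45% in size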
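AMA1 (3D7) with his tag at 25 nM final met compounds first, then biotinylated RON2 peptide at 25 nM; detection used donor plus acceptor beads, 10 µg/mL apiece, read by AlphaScreen after 30 min at room temperature.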
Pf growth 48h – Primary qHTS for delayed death inhibitors of the malarial parasite plastid, 48 hour incubation; P. falciparum luciferase growth in erythrocytes, 48 h; Potency, µM (doses to about 28.7 µM), for the others: top-dose activity change, negative = inhibition, actives largely listed as inhibitors; actives 5.9% (n = 310,000); further: potency means the concentration at half of the fitted maximal effect; on the % scale 0 is the no-effect control and ±100 the full control effect
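Luciferase-expressing parasites in RBCs, 2% Hct / 0.1% parasitemia final; RPMI 1640 + 0.5% Albumax; 37 C, 5% CO2, one generation; luminescence read-out, lower signal = inhibition.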
Pf growth 96h – Primary qHTS for delayed death inhibitors of the malarial parasite plastid, 96 hour incubation; P. falciparum luciferase reporter growth, 96 h; Potency, µM (top dose mostly 28.7 µM), inactives show top-dose activity change, negative = inhibition, actives largely listed as inhibitors; actives 6.9% (n = 320,000); further: potency means the concentration at half of the fitted maximal effect; on the % scale 0 is the no-effect control and ±100 the full control effect
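96 h incubation, 37 C, 5% CO2, of luciferase-reporter P. falciparum-infected RBCs (2% hematocrit, 0.05% parasitemia final) with test compounds; endpoint luminescence.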
Active calls of the source: *; i = inactive; ? = inconclusive; / = not tested or not shown. Rows were chosen to be rich in hits. Some 21% of all compounds tested hit in one or more screens of this group. Unless noted, the call rests on the fitted dose curve; in most records, active means well fitted curve in the direction sought with a large enough effect; inconclusive means small, poorly fitted or top-dose-only effect, or another doubt; inactive means no such curve, though single readings can be large; an effect the other way counts as inactive or inconclusive.

SMILES	HCV inh	CHX counter	Shiga toxin inh	AMA1 RON2 block	Pf growth 48h	Pf growth 96h
O=C(Nc1cccc2c1CCCC2)c1cccc(F)c1	13%	-3	-5	-8%	-5%	66%
Cc1cc2nc(-c3cccnc3SCC(=O)NCc3ccco3)[nH]c2cc1C	-2%	21*	42	5%	0%	44%
CCC1(c2ccc(F)cc2)NC(=O)N(CC(=O)c2cc(C)n(C3CC3)c2C)C1=O (configuration not stated)	-1%	/	/	-6%	15µM*	?
CCCOc1ccc(-c2nc(C#N)c(N3CCC(C(N)=O)CC3)o2)cc1	?	-4	15	-7%	-2%	10µM*
Cc1cccc(CN2CCCC(C(=O)Nc3ccccc3Oc3cccnc3)C2)c1 (configuration not stated)	4%	-2	-2	0%	9.3µM*	-5%
Clc1ccc(OCC#CCN2CCCCCC2)cc1	-13%	12	47*	2%	1%	71%
CC(C)C(=O)Nc1ccc(NC(=O)c2cccc3c(Br)cccc23)cc1	12%	-2	-5	-8%	15%	20%
CC(C)N1CCCC(CNC(=O)CCc2nnc(CCCCc3ccccc3)o2)C1 (configuration not stated)	-9%	2	-7	12%	-10%	?
C=CCOC(=O)C1=C(C)NC(SCC(=O)Nc2nccs2)=C(C#N)C1c1cccs1 (configuration not stated)	?	1	-14	29%	4.7µM*	4.1µM*
Cc1ccc2nc(-c3ccc(NC(=O)COCC(=O)O)cc3)sc2c1	5%	56*	50*	-6%	109%	106%
COc1ccc(C(=O)Nc2ccc(NC(=O)c3ccccn3)cn2)cc1	-20%	11	78*	4%	21%	-3%
COc1ccc(S(=O)(=O)N2CCC[C@H]2C(=O)N2CCC[C@H]2C(=O)NCc2ccncc2)cc1C	/	/	/	8%	/	/
CC1C(=O)N2CCCc3cc(S(=O)(=O)NCc4ccccc4Cl)cc1c32 (configuration not stated)	-24%	2	-1	-11%	13µM*	-13%
Cc1ccc(N2C(=O)c3n[nH]c(C)c3C2c2ccco2)cc1 (configuration not stated)	-6%	37*	73*	11%	42%	-8%
Cc1ccc(S(=O)(=O)Cc2cc(F)c([N+](=O)[O-])cc2[N+](=O)[O-])cc1	?	22*	46*	-6%	?	?
Cc1cc(NS(=O)(=O)c2ccc(NC(=O)C(C)Oc3cc(C)c(Cl)c(C)c3)cc2)no1 (configuration not stated)	1%	-4	-14	3%	-6%	?
CC1(C)CSC(=NCc2ccccc2)N1	10µM*	-2	-19	-4%	18%	-14%
CC(C)(C)n1nnnc1CN1CCC(NC(=O)NC2CCCCC2)CC1	1%	-1	-6	12%	-23%	2%
CCCNC(=O)C(Cc1ccc(OC)cc1)NC(=O)c1ccc(Cl)cc1 (configuration not stated)	1%	/	/	-2%	-2%	12%
O=[N+]([O-])c1cccc2c([N+](=O)[O-])cccc12	16%	/	/	11%	12%	5.9µM*
CN(C)S(=O)(=O)c1ccc(Cl)c(C(=O)NC2=NCCS2)c1	10%	5	11	-4%	7%	?
Cc1cc(C)cc(OCC(=O)Nc2ccccc2N2CCCCC2)c1	-8%	-3	-16	21%	3%	/
COc1cccc(OC)c1C(=O)Nc1ccc([N+](=O)[O-])cn1	1%	-1	-7	-3%	20%	?
CC(=O)c1ccc(Nc2nc(C)nc3c2oc2ccccc23)cc1	/	8	-2	/	23%	/
COc1cc(NC(=O)CSc2ncnc3scc(-c4ccccc4)c23)c(C(=O)O)cc1OC	1%	1	-4	8%	0%	8%
SMILES	HCV inh	CHX counter	Shiga toxin inh	AMA1 RON2 block	Pf growth 48h	Pf growth 96h
Cc1cc(C)c2[nH]c(=O)c(C(c3nnnn3CC3CCCO3)N3CCCC(C)C3)cc2c1 (configuration not stated)	0%	-3	-6	2%	15µM*	/
CC(=O)c1ccc(N=c2scc(C)n2C(C)C)cc1	-3%	40*	57	-20%	33%	-6%
COC(=O)c1cc(C(=O)Nc2ccc(C)cn2)cc([N+](=O)[O-])c1	?	-1	-5	3%	18%	12µM*
N#CCc1ccc(OC(=O)c2cccnc2Cl)cc1	14%	/	/	-3%	/	/
Cn1ncc2c(N3CCN(c4ccccc4F)CC3)ncnc21	?	13*	7	-6%	?	/
CCC(C)n1c(/C=C/c2ccccc2)nc2ccccc21 (configuration not stated)	?	25*	13	59%	?	?
CN1CCN(c2ccc(-c3ccnn3C(=O)Nc3ccccc3)cc2)CC1	20%	41*	83	-18%	122%	132%
O=[N+]([O-])c1ccc(N2CCCC2)c2ncccc12	?	12	1	-2%	13%	?
c1ccc2c(c1)Nc1cc3ccccc3cc1S2	8%	26*	47*	-19%	-21%	1.9µM*
O=C(CCl)N=c1sccn1Cc1cccc2ccccc12	3.5µM*	18	16	-8%	?	1.5µM*
CCCCCOc1ccc(C(=O)Nc2ccc(N3CCOCC3)cc2N2CCOCC2)cc1	-12%	/	/	-5%	?	?
O=C(Nc1cccnc1)c1cc2nc(C3CC3)cc(C(F)(F)F)n2n1	?	11	10	-3%	6%	29%
CCOc1cc2c(cc1OCC)-n1cccc1C(c1ccccc1OC)NC2 (configuration not stated)	-26%	-2	-19	?	10µM*	0%
Cc1cc(C(C)(C)C)cc(C)c1COC(=O)CN1C(=O)NC2(CCCC2)C1=O	-17%	/	/	20%	?	?
O=S(=O)(c1ccc(Cl)cc1)N1CCN(C(=S)NCC2CCCO2)CC1 (configuration not stated)	/	0	-5	-11%	0.93µM*	-10%
Cc1ccccc1N1Cc2ccccc2C1	6%	1	1	6%	?	-18%
O=C(CCc1nc2ccccc2c(=O)[nH]1)Nc1cc(Cl)ccc1N1CCCCC1	?	/	/	-10%	10µM*	?
O=C(Nc1ccccc1NC(=O)c1ccccc1F)c1ccccc1F	-4%	1	-6	-9%	?	11%
CN1CCN(c2ccc(NC(=O)c3ccc(C(F)(F)F)cc3)cn2)CC1	11µM*	13	-4	-2%	?	?

Screening results: PubChem BioAssay, National Center for Advancing Translational Sciences (NCATS)
